Experimental data published in PubChem BioAssay.
The source made the active and inactive calls.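 How the source made its calls, unless noted: active means normalized viability below 100% at a tested concentration; inactive means the rest.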

Key:
[1] = viability loss with induced miR-34 in A549 – imaging, A549 dox-inducible miR-34, nuclei and caspase counts, primary screen (AID 1347080;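 active means compounds whose cell count with miR-34 switched on is under 0.7 times the count with it off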); conditions: A549 miR-34 inducible, Hoechst nuclei count, 48 h
[2] = MELAS cybrid and Rieske KO viability enhancers – cell-based, MELAS cybrids, Rieske KO mouse fibroblasts, CellTiter-Glo, primary screen (AID 1508586;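 active means mean z-score across replicates of 1.96 or higher in either the MELAS or the Rieske mutant cell line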;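 further: z relative to plate mean and SD of compound and empty wells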); conditions: low glucose
[3] = drug combination growth inhibition, ovarian cancer – cell-based, oncology-focused library, rucaparib conditional, profiling panel (AID 1508598); conditions: patient-derived ovarian cancer cells, CellTiter-Glo viability, 144 h, stronger effect = lower value
[4] = stronger effect = lower value, cell number ratio, induced over uninduced
[5] = measured here: relative caspase fold change +Dox/-Dox
[6] = measured here: total cells with miR-34 induction, stronger effect = lower value
[7] = measured here: total cells without miR-34 induction
[8] = MELAS cybrid survival, CellTiter-Glo 48 h, stronger effect = higher value
[9] = Rieske KO mouse fibroblast survival, CellTiter-Glo 72 h
[10] = at 0.000305 µM, OCI-C5x cells, with rucaparib 10 µM, 100% = cells with rucaparib alone
[11] = at 0.000305 µM, OCI-C5x cells, without rucaparib
[12] = at 0.000305 µM, OCI-P5x cells, with rucaparib 20 µM, 100% = cells with rucaparib alone
[13] = at 0.000305 µM, OCI-P5x cells, without rucaparib
[14] = at 0.00122 µM, OCI-C5x cells, with rucaparib 10 µM, 100% = cells with rucaparib alone
[15] = at 0.00122 µM, OCI-C5x cells, without rucaparib
[16] = at 0.00122 µM, OCI-P5x cells, with rucaparib 20 µM, 100% = cells with rucaparib alone
[17] = at 0.00122 µM, OCI-P5x cells, without rucaparib
[18] = at 0.00488 µM, OCI-C5x cells, with rucaparib 10 µM, 100% = cells with rucaparib alone
[19] = at 0.00488 µM, OCI-C5x cells, without rucaparib
[20] = at 0.00488 µM, OCI-P5x cells, with rucaparib 20 µM, 100% = cells with rucaparib alone
[21] = at 0.00488 µM, OCI-P5x cells, without rucaparib
[22] = at 0.0195 µM, OCI-C5x cells, with rucaparib 10 µM, 100% = cells with rucaparib alone
[23] = at 0.0195 µM, OCI-C5x cells, without rucaparib
[24] = at 0.0195 µM, OCI-P5x cells, with rucaparib 20 µM, 100% = cells with rucaparib alone
[25] = at 0.0195 µM, OCI-P5x cells, without rucaparib
[26] = at 0.0781 µM, OCI-C5x cells, with rucaparib 10 µM, 100% = cells with rucaparib alone
[27] = at 0.0781 µM, OCI-C5x cells, without rucaparib
[28] = at 0.0781 µM, OCI-P5x cells, with rucaparib 20 µM, 100% = cells with rucaparib alone
[29] = at 0.0781 µM, OCI-P5x cells, without rucaparib
[30] = at 0.313 µM, OCI-C5x cells, with rucaparib 10 µM, 100% = cells with rucaparib alone
[31] = at 0.313 µM, OCI-C5x cells, without rucaparib
[32] = at 0.313 µM, OCI-P5x cells, with rucaparib 20 µM, 100% = cells with rucaparib alone
[33] = at 0.313 µM, OCI-P5x cells, without rucaparib

Cc1cc(C)c(-c2csc(NC(=O)c3ccccc3)n2)c(C)c1
3610: cell count [1, 6]
4340: cell count [1, 7]
0.994: z-score [2, 9]
inactive: fold change [1, 4] 0.83 | z-score [2, 8] -0.374 | viability [3, 11] 101% | viability [3, 12] 104% | viability [3, 14] 113% | viability [3, 16] 101% | viability [3, 17] 104% | viability [3, 18] 108% | viability [3, 19] 107% | viability [3, 20] 103% | viability [3, 21] 104% | viability [3, 22] 104% | viability [3, 24] 103% | viability [3, 25] 105% | viability [3, 26] 111% | viability [3, 27] 105% | viability [3, 28] 105% | viability [3, 29] 102% | viability [3, 30] 111% | viability [3, 31] 103% | viability [3, 32] 104% | viability [3, 33] 101% | viability ([3]; at 1.25 µM, OCI-C5x cells, with rucaparib 10 µM, 100% = cells with rucaparib alone) 113% | viability ([3]; at 1.25 µM, OCI-C5x cells, without rucaparib) 104% | viability ([3]; at 1.25 µM, OCI-P5x cells, with rucaparib 20 µM, 100% = cells with rucaparib alone) 103% | viability ([3]; at 5 µM, OCI-C5x cells, without rucaparib) 113%
active: viability [3, 10] 97.8% | viability [3, 13] 97.3% | viability [3, 15] 97.2% | viability [3, 23] 96.2% | viability ([3]; at 1.25 µM, OCI-P5x cells, without rucaparib) 100% | viability ([3]; at 5 µM, OCI-C5x cells, with rucaparib 10 µM, 100% = cells with rucaparib alone) 99.6% | viability ([3]; at 5 µM, OCI-P5x cells, with rucaparib 20 µM, 100% = cells with rucaparib alone) 86.6% | viability ([3]; at 5 µM, OCI-P5x cells, without rucaparib) 95.6%
0.759: fold change [1, 5]

C[C@@H]1COc2c(N3CCN(C)CC3)c(F)cc3c(=O)c(C(=O)O)cn1c23
9190: cell count [1, 7]
8330: cell count [1, 6]
0.634: fold change [1, 5]
inactive: fold change [1, 4] 0.906 | z-score [2, 8] -0.0742
0.213: z-score [2, 9]

CCOC(=O)c1[nH]c2cc(Cl)ccc2c1C(C(=O)NC(C)(C)C)N(C=O)Cc1ccc(Cl)cc1 (centres undefined)
-1.07: z-score [2, 9]
inactive: fold change [1, 4] 0.989 | z-score [2, 8] -0.405 | viability [3, 10] 118% | viability [3, 11] 105% | viability [3, 14] 112% | viability [3, 15] 113% | viability [3, 18] 113% | viability [3, 19] 104% | viability [3, 22] 110% | viability [3, 23] 116% | viability [3, 26] 114% | viability [3, 27] 102% | viability [3, 29] 103% | viability [3, 30] 108% | viability [3, 31] 106%
2750: cell count [1, 6]
2780: cell count [1, 7]
0.584: fold change [1, 5]
active: viability [3, 12] 75.1% | viability [3, 13] 82% | viability [3, 16] 66.5% | viability [3, 17] 73% | viability [3, 20] 67.1% | viability [3, 21] 64.8% | viability [3, 24] 69.4% | viability [3, 25] 63.9% | viability [3, 28] 96.7% | viability [3, 32] 99.6% | viability [3, 33] 99.6%
